# Test results published in the supplement of paper PMC12350171.
# Counter-ions that a name gives are not always drawn. Values without a mark were called inactive.
# Key:
# Details in all cases: 20 µM
# [1] = system: Salmonella enterica typhimurium; test: growth AUC normalised to DMSO control (fraction of control); higher = less growth inhibition, active = hit call of the paper
# How it was run: (§1)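 Hemin and NAD were added to the medium for Haemophilus parainfluenzae. All pathogens, after two anaerobic passages, were inoculated at a starting OD578 of 0.01 into pre-reduced mGAM plates with 20 μM compound and 1% DMSO under breathable seals, and OD578 was read hourly for 24 h in three biological replicates. AUC of each growth curve was obtained with the trapezoidal rule up to the exponential-to-stationary transition and normalised to DMSO controls from the same plate.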
# Shigella flexneri = test: as above
# How it was run: as §1
# Vibrio cholerae = test: as above
# How it was run: as §1
# [2] = system: Yersinia pseudotuberculosis; test: as above
# How it was run: as §1
# P. vulgatus RND KO = test: growth AUC normalised to DMSO control (median) (fraction of control); higher = less growth inhibition, active = hit call of the paper
# How it was run: (§2)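 After two overnight anaerobic passages, strains were inoculated at OD578 0.01 into mGAM in 96-well plates containing approved-drug library compounds at 20 μM and 1% DMSO. Growth was followed by reading OD578 hourly for 24 h within an anaerobic incubator. Area under the curve, taken by the trapezoidal rule up to the start of stationary phase, was normalised to same-plate vehicle wells, and the median of three biological replicates is listed.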
# P. vulgatus WT = test: as above
# How it was run: as §2
# [3] = system: S. enterica typhimurium WT; test: as above
# How it was run: as §2
# [4] = system: S. enterica typhimurium tolC KO; test: as above
# How it was run: as §2
# 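For growth AUC normalised to DMSO control (median) in this document: active when median AUC fell below 0.1.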
SMILES,growth AUC normalised to DMSO control [1],growth AUC normalised to DMSO control (Shigella flexneri),growth AUC normalised to DMSO control (Vibrio cholerae),growth AUC normalised to DMSO control [2],growth AUC normalised to DMSO control (P. vulgatus RND KO),growth AUC normalised to DMSO control (P. vulgatus WT),growth AUC normalised to DMSO control [3],growth AUC normalised to DMSO control [4]
Nc1nc(=O)c2c([nH]1)NC[C@@H](CNc1ccc(C(=O)N[C@@H](CCC(=O)O)C(=O)O)cc1)N2C=O [Folinic acid calcium salt],1,0.999,1.01,1,1.01,1.04,1,1
CCOc1cc(CC(=O)N[C@@H](CC(C)C)c2ccccc2N2CCCCC2)ccc1C(=O)O [Repaglinide],1.03,1.06,1.07,1.02,0.956,1.01,1.01,0.981
C=CC1=C(C(=O)O)N2C(=O)[C@@H](NC(=O)/C(=N\OCC(=O)O)c3csc(N)n3)[C@H]2SC1 [Cefixime],0.00409 (active),0.0268 (active),0.0803 (active),0.0395 (active),0.0155 (active),0.0102 (active),0.012 (active),0.00361 (active)
Nc1ncn(C2OC(CO)C(O)C2O)c(=O)n1 (stereo not given) [Azacytidine-5],1.02,1.04,1.02,1.04,0.999,0.996,0.977,0.963
CCCSc1ccc2[nH]c(NC(=O)OC)nc2c1 [Albendazole],1,1.03,0.99,0.993,1.03,1.07,0.999,1
O=C(O)CCCC[C@@H]1SC[C@@H]2NC(=O)N[C@@H]21 [Biotin],0.992,0.975,1,0.946,1.01,1.03,1,1
CN[C@H](CC(C)C)C(=O)N[C@H]1C(=O)N[C@@H](CC(N)=O)C(=O)N[C@H]2C(=O)N[C@H]3C(=O)N[C@H](C(=O)N[C@H](C(=O)O)c4cc(O)cc(O)c4-c4cc3ccc4O)[C@H](O)c3ccc(c(Cl)c3)Oc3cc2cc(c3O[C@@H]2O[C@H](CO)[C@@H](O)[C@H](O)[C@H]2O[C@H]2C[C@](C)(N)[C@H](O)[C@H](C)O2)Oc2ccc(cc2Cl)[C@H]1O [Vancomycin hydrochloride],0.986,0.984,1.01,0.981,0.014 (active),0.0118 (active),0.996,0.996
COC(=O)Nc1nc2cc(Sc3ccccc3)ccc2[nH]1 [Fenbendazole],0.996,1.01,0.995,1.01,1.01,1.01,1.01,0.987
CCCCc1nc(Cl)c(CO)n1Cc1ccc(-c2ccccc2-c2nnn[nH]2)cc1 [Losartan],1.03,1.03,1.04,1.02,0.974,0.977,1,0.995
Cc1cccc(Nc2ccccc2C(=O)O)c1C [Mefenamic acid],1,1.01,0.926,1,0.958,0.979,0.985,1.01
O=C1c2c(O)cccc2Cc2cccc(O)c21 [Anthralin],1.02,0.987,1.03,1.02,0.861,0.834,0.989,0.985
C[C@]12C=CC(=O)C=C1CC[C@@H]1[C@@H]2[C@@H](O)C[C@@]2(C)[C@H]1CC[C@]2(O)C(=O)CO [Prednisolone],0.982,0.96,0.971,0.994,0.976,0.995,0.995,0.998
C[C@]12C=CC(=O)C=C1CC[C@@H]1[C@@H]2C(=O)C[C@@]2(C)[C@H]1CC[C@]2(O)C(=O)CO [Prednisone],1.01,0.994,1,1.01,1.02,1.02,0.994,0.999
CCCC1C(=O)N2C(N(C)C)=Nc3ccc(C)cc3N2C1=O (stereo not given) [Azapropazone],0.983,0.96,0.958,0.964,0.993,1,1,0.995
Cc1cc(C2CCCCC2)n(O)c(=O)c1 [Ciclopirox ethanolamine],1.01,0.997,0.969,0.995,1.02,0.999,1.02,0.952
O=C1CN(/N=C/c2ccc(-c3ccc([N+](=O)[O-])cc3)o2)C(=O)N1 [Dantrolene sodium salt],1.04,0.97,0.948,0.986,1.04,1.03,1.02,0.825
C[N+]1(C)CCC(=C(c2ccccc2)c2ccccc2)CC1 [Diphemanil methylsulfate],0.987,1.01,1.02,1.02,1.03,1.02,0.991,1
COc1cc2nc(N3CCN(C(=O)c4ccco4)CC3)nc(N)c2cc1OC [Prazosin hydrochloride],0.993,0.984,1,1.01,1,1,0.993,0.97
Cc1nc2ccccn2c(=O)c1CCN1CCC(C(=O)c2ccc(F)cc2)CC1 [Pirenperone],1.02,1.03,1.01,1,1.03,1.04,1.01,0.986
CCN(CC)C(=O)/C(C#N)=C/c1cc(O)c(O)c([N+](=O)[O-])c1 [Entacapone],1.02,1.04,1.07,0.998,0.987,0.996,0.997,1
CCC[C@H](N[C@@H](C)C(=O)N1[C@H](C(=O)O)C[C@@H]2CCCC[C@@H]21)C(=O)OCC [Perindopril],1.02,1.02,0.963,1.04,1.03,1.04,1.01,1
OCCN1CCN(CCCN2c3ccccc3Sc3ccc(Cl)cc32)CC1 [Perphenazine],0.99,0.975,0.91,1.01,1.01,0.989,1,0.929
Cc1ccc(S(=O)(=O)NC(=O)NN2CC3CCCC3C2)cc1 (stereo not given) [Gliclazide],1.02,1.04,1.02,0.987,0.999,1.02,1,1.01
NC(=O)OCC(O)COc1ccc(Cl)cc1 (stereo not given) [Chlorphensin carbamate],1.01,1.01,1.03,1.01,0.992,0.994,1.02,0.987
CC(=O)CCCCn1c(=O)c2c(ncn2C)n(C)c1=O [Pentoxifylline],1,0.979,0.967,0.989,0.983,0.99,1,0.987
CC(=O)OCC(CCn1cnc2cnc(N)nc21)COC(C)=O [Famciclovir],1.02,1.01,1.04,1.01,1.03,1.03,1,0.976
C[C@@H]1C[C@H]2[C@@H]3CCC4=CC(=O)C=C[C@]4(C)[C@@]3(Cl)[C@@H](O)C[C@]2(C)[C@@]1(OC(=O)c1ccco1)C(=O)CCl [Mometasone furoate],1.02,1.07,1.01,1.03,1.04,1.06,1.01,0.991
Cn1cnc2c1c(=O)[nH]c(=O)n2C [Theobromine],1.03,1.08,1.04,1.03,1.02,1.03,1.01,1.01
CC(C[N+](C)(C)C)OC(N)=O (stereo not given) [Bethanechol chloride],1,1.01,1.02,0.986,0.982,0.997,1,0.993
O=C(CCCN1CC=C(n2c(=O)[nH]c3ccccc32)CC1)c1ccc(F)cc1 [Droperidol],0.989,0.985,0.892,0.98,0.982,0.976,0.99,0.936
